Measured values as given in PubChem BioAssay AID1159580 (chemical genetic matrix, 2015).
The campaign covered roughly 5,500 compounds. About 2,000 (36%) were called active. Not shown: some 18% with an inconclusive outcome. No stated cut-off is given here; in the data, active means normalized growth mostly below about 0.91 (no sharp cut-off); inconclusive means no clear call, values can overlap the other calls; inactive means mostly above about 0.92. The list shows a part of the results.

Assay: chemical genetic growth profiling, strain panel (AID 1159580);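 further: tested at 20 µM; growth read once vehicle control cultures reached saturation at 30 °C; 1 = growth at the plate median or of vehicle wells; lower values mean less growth of the strain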
Details: growth OD

Measured: normalized growth

Cc1cc(=O)n(-c2ccc([N+](=O)[O-])cc2)[nH]1
inactive: S. cerevisiae deletion strains, locus YDL101C, strain DUN1, active compounds read low 0.955 | S. cerevisiae deletion strains, locus YDR150W, strain NUM1, active compounds read low 0.905 | S. cerevisiae deletion strains, locus YEL061C, strain CIN8, active compounds read low 0.958 | S. cerevisiae deletion strains, locus YLR058C, strain SHM2 (second series), active compounds read low 0.965 | S. cerevisiae deletion strains, locus YNL128W, strain TEP1, active compounds read low 0.957 | S. cerevisiae deletion strains, locus YNL322C, strain KRE1, active compounds read low 0.989
active: S. cerevisiae deletion strains, locus YAL013W, strain DEP1, active compounds read low 0.509 | S. cerevisiae deletion strains, locus YBR229C, strain ROT2, active compounds read low 0.867 | S. cerevisiae deletion strains, locus YGR078C, strain PAC10, active compounds read low 0.927 | S. cerevisiae deletion strains, locus YHR030C, strain SLT2, active compounds read low 0.34 | S. cerevisiae deletion strains, locus YHR087W, strain rtc3, active compounds read low 0.8 | S. cerevisiae deletion strains, locus YJL187C, strain SWE1, active compounds read low 0.814 | S. cerevisiae deletion strains, locus YJR043C, strain POL32, active compounds read low 0.718 | S. cerevisiae deletion strains, locus YJR075W, strain HOC1, active compounds read low 0.847 | S. cerevisiae deletion strains, locus YKL190W, strain CNB1, active compounds read low 0.726 | S. cerevisiae deletion strains, locus YLR039C, strain RIC1, active compounds read low 0.437 | S. cerevisiae deletion strains, locus YLR085C, strain ARP6, active compounds read low 0.592 | S. cerevisiae deletion strains, locus YLR262C, strain YPT6, active compounds read low 0.583 | S. cerevisiae deletion strains, locus YML094W, strain GIM5, active compounds read low 0.84 | S. cerevisiae deletion strains, locus YMR219W, strain ESC1, active compounds read low 0.9 | S. cerevisiae deletion strains, locus YMR263W, strain SAP30, active compounds read low 0.85 | S. cerevisiae deletion strains, locus YNL153C, strain GIM3, active compounds read low 0.884 | S. cerevisiae deletion strains, locus YNL298W, strain CLA4 (second series), active compounds read low 0.821 | S. cerevisiae deletion strains, locus YNR030W, strain Alg12, active compounds read low 0.811 | S. cerevisiae deletion strains, locus YPL055C, strain LGE1, active compounds read low 0.69 | S. cerevisiae deletion strains, locus YPL241C, strain CIN2, active compounds read low 0.811 | S. cerevisiae deletion strains, locus YPR135W, strain CTF4, active compounds read low 0.504 | S. cerevisiae strains, strain wild type, active compounds read low 0.866
